A selection: hits, their analogues and other compounds. The true share with any hit is near 12%.
BAZ2B block – BAZ2B (human) inhibition; Q9UIF8; AlphaScreen BAZ2B-H3K14Ac peptide displacement; Potency, µM (series often up to 114 µM), inactives show at the top dose activity change, negative = inhibition, most hits filed as inhibitors; 360,000 compounds, 4.4% hits; note: % is set by controls: 0 for no effect and ±100 for the full control effect; nearly all actives have a fitted effect of over 60% in size
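In this displacement format the biotinylated H3(5-23) peptide acetylated at Lys14 serves as ligand at 50 nM, with BAZ2B at 50 nM in PBS pH 7.4 containing 0.01% Tween-20. Donor and acceptor beads are 10 ug/mL final.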
PLK1 PBD inh – blocks phosphopeptide binding to human PLK1 polo-box domain; AID 720504; Potency, µM, for inactives: max response, negative = inhibition, hits mostly inhibitors; Plk1 PBD binding of FITC phosphopeptide, fluorescence polarization; 360,000 compounds, 2.8% hits; note: series mostly up to about 57 µM; % is set by controls: 0 for no effect and ±100 for the full control effect; nearly all actives have a fitted effect of over 65% in size
Sfp inh – Sfp phosphopantetheinyl transferase inhibition; Biochemical Sfp PPTase activity, qHTS; Potency, µM, inactives show largest response in the series, negative = inhibition, usual class: inhibitors; 310,000 compounds, 3.5% hits;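 note: the enzyme is Sfp with the accession as filed and its product quenches rhodamine fluorescence; 0% = enzyme reaction without inhibitor and -100% = no enzyme wells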
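With Hepes-Na pH 7.6 buffer containing 10 mM MgCl2, Sfp (15 nM) modified BHQ-2-YbbR (12.5 uM) using rhodamine-CoA (5 uM). Two reads 30 minutes apart at 525/598 nm yielded each well's rate.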
HP1b binding inh – inhibitors of HP1-beta chromodomain binding to methylated histone tails; AlphaScreen HP1-beta / biotin-H3K9me3 peptide binding; 390,000 compounds, 0.56% hits; AID 540317; Potency, µM (titrated, usually from 114 µM), inactives show at the top dose activity change, negative = inhibition, most hits filed as inhibitors; note: nearly all actives have a fitted effect of over 70% in size
Target sequence (P83916 whole entry, looked up): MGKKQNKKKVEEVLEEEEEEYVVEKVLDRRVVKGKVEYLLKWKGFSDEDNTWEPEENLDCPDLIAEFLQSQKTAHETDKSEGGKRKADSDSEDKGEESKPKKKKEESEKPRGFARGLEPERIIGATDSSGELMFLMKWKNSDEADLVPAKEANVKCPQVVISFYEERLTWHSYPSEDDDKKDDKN
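AlphaScreen: HP1-beta (50 nM) preformed 30 min with biotin-H3(1-18)K9me3 peptide (50 nM) in PBS pH 7.4, 0.01% Tween-20. Compound added for 30 min at RT, then streptavidin donor/nickel chelate acceptor beads (10 ug/mL) for 30 min.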
G9a inh – blocks human histone lysine methyltransferase G9a | G9a H3K9 monomethylation, AlphaScreen, 2 h | Potency, µM (doses to about 102 µM), inactives show at the top dose activity, negative = inhibition, hits mostly inhibitors | 350,000 compounds, 8.8% hits | AID 504332; note: % is set by controls: 0 for no effect and ±100 for the full control effect; nearly all actives have a fitted effect of over 75% in size
Target sequence (Q96KQ7 913-1193 limits assumed): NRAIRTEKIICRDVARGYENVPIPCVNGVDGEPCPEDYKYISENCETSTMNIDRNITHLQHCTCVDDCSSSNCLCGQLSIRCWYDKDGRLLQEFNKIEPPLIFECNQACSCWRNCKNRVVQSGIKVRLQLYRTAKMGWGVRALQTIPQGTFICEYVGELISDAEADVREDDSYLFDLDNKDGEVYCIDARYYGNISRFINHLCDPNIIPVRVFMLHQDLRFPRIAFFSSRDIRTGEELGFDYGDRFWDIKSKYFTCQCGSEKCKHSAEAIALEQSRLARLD
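Readings reflect AlphaScreen signal from monomethyl-H3K9 antibody detection. HMT at 20 nM; substrate b-H3K9 500 nM; cofactor SAM 20 uM; 2 h RT reaction; compounds tested as titrations in qHTS with 15 min preincubation.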
JMJD2A Tudor inh – inhibitors of human JMJD2A Tudor domain; O75164; AID 504339; Potency, µM (doses to about 114 µM), for the others: top-dose activity change, negative = inhibition, usual class: inhibitors; AlphaScreen JMJD2A-Tudor / H3K4me3 peptide binding; 390,000 compounds, 4.4% hits; note: % is set by controls: 0 for no effect and ±100 for the full control effect; nearly all actives have a fitted effect of over 50% in size
* = called active by the depositor; ? = inconclusive; / = no result shown; [ ] = remark or other dose. Calls come from the whole dose curve; as a rule, active = well fitted curve in the direction sought with a large enough effect; inconclusive = small, poorly fitted or top-dose-only effect, or another doubt; inactive = no such curve, though single readings can be large; an effect the other way counts as inactive or inconclusive. Potency is the fitted concentration of half-maximal effect.

SMILES	BAZ2B block	PLK1 PBD inh	Sfp inh	HP1b binding inh	G9a inh	JMJD2A Tudor inh
CC1(C(=O)c2ccccc2)C2c3c(ccc4ccccc34)OC(=O)C21C(=O)N1CCOCC1 (stereo not given)	?	3%	5%	-11%	79µM*	-27%
COc1ccccc1CNC(=O)CCn1c(=O)c2ccccc2n(CC(=O)Nc2ccc(C)cc2Cl)c1=O	-32%	/	/	16%	-2%[59 µM]	-18%
CCNC(=O)C1CCCN1S(=O)(=O)c1ccc(OC)cc1 (stereo not given)	8%	-7%	14%	7%	8.9µM*	-6%
COC(=O)c1ccc(C(NC(=O)OCc2ccccc2)/C(=C/[C@@H](C)C(=O)NCc2cc(C)n(C)n2)c2cccnc2)cc1 (stereo not given in full)	/	/	19%	/	/	/
COc1cccc(/C=N/n2c(-c3n[nH]c4c3CCC4)n[nH]c2=S)c1O	-2%	?	25µM*	?	1.4µM*	7.9µM*
CC1(C)CC(=O)C(C(c2cccc([N+](=O)[O-])c2)C2C(=O)CC(C)(C)CC2=O)C(=O)C1	0%	-22%	-9%	28%	1%[59 µM]	-16%
O=c1[nH][nH]c(C(F)(F)F)c1/C=N/N1CCOCC1	-29%	-8%	-7%	23%	40µM*	-15%
CC(C)=CCCC1(C)C=Cc2c(c(C)cc3c2[nH]c2cc(O)ccc23)O1 (stereo not given)	45µM*	-3%	32%	-40%	?	45µM*
COC(=O)CN(c1ccc(OC)cc1OC)S(=O)(=O)c1ccccc1[N+](=O)[O-]	-17%	-11%	?	9%	11µM*	-18%
COc1ccc(NC(=O)C2CCN(c3cc(C)nc4c(-c5ccc(Cl)cc5)c(C)nn34)CC2)cc1	-4%	/	/	28%	-5%[59 µM]	-7%
C=C1CCC2[C@](C)(CO)C(O)CC[C@]2(C)C1C/C=C1/C(=O)OCC1O (stereo not given in full)	/	/	16%	/	17%[59 µM]	/
CCOC(=O)C1CCN(CCCSc2ccc(Cl)cc2)CC1	-3%	-9%	11%	17%	/	-11%
COc1ccc(Nc2nc(-c3c(C)nc4ncccn34)cs2)cc1	?	-3%	18µM*	-1%	18µM*	?
C=CC[n+]1c(-c2ccc(Cl)cc2Cl)csc1Nc1ccc(NC(C)=O)cc1	28µM*	-15%	-3%	?	40µM*	28µM*
COc1ccc(C2CC(=O)c3cc(-c4nc(-c5cccc([N+](=O)[O-])c5)cs4)c(=O)n(-c4ccccc4)c3C2)cc1 (stereo not given)	0%	/	/	14%	-7%[59 µM]	-12%
CCCCN1C(=O)C(=O)N(CC(=O)N2N=C3/C(=C/c4ccco4)CCCC3C2c2ccco2)C1=O (stereo not given)	-33%	-23%	45µM*	-28%	?	?
CC(=O)c1ccccc1NS(=O)(=O)c1cccc2nsnc12	50µM*	-18%	2%	?	50µM*	?
COc1ccc2c(COC(=O)[C@@H]3CCCN3S(=O)(=O)c3ccc(Cl)cc3)cc(=O)oc2c1	6%	1%	/	35%	?	-7%
COc1cccc(C2C(C(C)=O)=C(O)C(=O)N2CCNCCO)c1 (stereo not given)	-17%	/	16%	/	24%[12.7 µM]	/
Cc1ccc(C)c(NC(=O)CSc2nc3ccc(N4C(=O)c5ccccc5C4=O)cc3s2)c1	-1%	?	-19%	42%	11µM*	-21%
Cc1ccc(CN(Cc2ccco2)C(=O)COc2c(C)cc(C)cc2C)cc1	34%	/	/	42%	38%[59 µM]	12%
CC(=O)c1ccc(NC(=O)C[n+]2ccc(N(C)C)cc2)cc1	2%	-13%	19%	18%	13%	-7%
COCc1ccc(C(=O)N2CCCC(C(=O)c3ccc(Cl)cc3C)C2)o1 (stereo not given)	-12%	19µM*	-5%	6%	-9%[0.501 µM]	?
O=C(O)c1cc2ccc3cccc4ccc(c1)c2c34	?	-10%	16%	35%	21%	5%
Cc1cc(CN(C)C(=O)CC2C(=O)NCCN2Cc2ccc(-c3ccccc3)cc2)on1 (stereo not given)	?	-21%	-1%	16%	40µM*	-32%
SMILES	BAZ2B block	PLK1 PBD inh	Sfp inh	HP1b binding inh	G9a inh	JMJD2A Tudor inh
O=C(NC1c2ccccc2-c2ccccc21)N1CCCCC1	10%	5%	13%	9%	-5%[59 µM]	-10%
COC(=O)CSC1=C(C#N)C(=O)NC2(CCCCC2)S1	-36%	-9%	25µM*	?	?	?
COc1ccc(N2CCN(C(=O)CSc3nc(-c4ccc(C(C)C)cc4)no3)CC2)cc1	-14%	/	/	-10%	-9%[59 µM]	-28%
COc1ccc(CN2CCCCCC2)cc1OC	/	-3%	/	-23%	/	?
CC1CCCN(S(=O)(=O)c2ccc(CN3C(=O)c4cccnc4C3=O)cc2)C1 (stereo not given)	?	-18%	2%	39%	6%[59 µM]	-12%
CSCC[C@H](NC(=O)[C@H](CO)NC(=O)[C@H](Cc1ccc(O)cc1)NC(=O)[C@@H](N)CO)C(=O)N[C@@H](CCC(=O)O)C(=O)N[C@@H](Cc1cnc[nH]1)C(=O)N[C@@H](Cc1ccccc1)C(=O)N[C@@H](CCCNC(=N)N)C(=O)N[C@@H](Cc1c[nH]c2ccccc12)C(=O)NCC(=O)N[C@@H](CCCCN)C(=O)N1CCC[C@H]1C(=O)N[C@H](C(=O)NCC(=O)N[C@@H](CCCCN)C(=O)N[C@@H](CCCCN)C(=O)N[C@@H](CCCNC(=N)N)C(=O)N[C@@H](CCCNC(=N)N)C(=O)N1CCC[C@H]1C(=O)N[C@H](C(=O)N[C@@H](CCCCN)C(=O)N[C@H](C(=O)N[C@@H](Cc1ccc(O)cc1)C(=O)N1CCC[C@H]1C(=O)O)C(C)C)C(C)C)C(C)C	/	/	-18%	/	/	/
NS(=O)(=O)c1ccc(CCNC(=O)Cc2ccc(S(=O)(=O)N3CCCC3)s2)cc1	56µM*	-8%	7%	?	-33%[59 µM]	?
Cc1ccccc1C(=O)Nc1cc(S(=O)(=O)N2CCOCC2)ccc1N1CCN(C)CC1	-6%	-5%	/	27%	4%[12.7 µM]	-7%
O=C(C1=C(O)C(=O)N(c2ncccn2)C1c1ccc(Cl)c(Cl)c1)c1ccco1 (stereo not given)	79µM*	-24%	56µM*	?	40µM*	7.1µM*
CN(C(=O)CSc1nnc(-c2ccccc2)c(-c2ccccc2)n1)C1CCS(=O)(=O)C1 (stereo not given)	-11%	-17%	-4%	32%	8%[59 µM]	-27%
Cn1cc(Cl)c(C(=O)OCC(=O)c2ccccc2)n1	8%	-7%	7%	5%	30%	-11%
O=C1Cc2c([nH]c3ccc(Br)cc23)-c2ccccc2N1	/	-5%	-28%	32%	40µM*	-12%
C/C(N)=C(/C#N)C(=O)CSc1nc(-c2ccccc2)c(-c2ccccc2)o1	?	-21%	-1%	7%	?	?
COc1ccc(N2CCN(C(CNS(=O)(=O)c3ccc(OC)c(C)c3)c3ccco3)CC2)cc1 (stereo not given)	25µM*	/	/	?	7.9µM*	25µM*
CCSc1nnc(N2C(=O)C(O)=C(C(=O)c3ccco3)C2c2cccc(OC)c2)s1 (stereo not given)	?	?	?	24%	35µM*	89µM*
CC(Nc1ccc2c(c1)OCCO2)C(=O)N1CCc2ccccc21 (stereo not given)	45µM*	-2%	1%	4%	?	?
COc1cc(NC(=O)C2CCN(S(=O)(=O)c3ccc4[nH]c(=O)oc4c3)CC2)cc(OC)c1	8%	-7%	13%	43%	18%	-8%
COc1ccc2cc(-c3[nH]ncc3CN3CCCN(c4ccccc4)CC3)ccc2c1	32µM*	-1%	-2%	20µM*	/	35µM*
